Source: PubChem (National Center for Advancing Translational Sciences (NCATS))
MCF10A rereplic = DNA re-replication induction in MCF 10a cells | AID 624296 | Potency, µM (titrated, usually from 46.1 µM), for the others: at the highest dose activity, positive = re-replication, hits mostly activators | 2.9% of 350,000 active | MCF 10A DNA re-replication, Hoechst nuclear intensity, 48 h; also: potency is read from the fitted curve at half-maximal effect; % of control where 0% means no effect; nearly all actives have a fitted effect of over 50% in size
DRD3 agonist = activates the human D3 dopamine receptor; 0.58% of 410,000 active; max activation, %; P35462; D3R DiscoveRx beta-arrestin cells, luminescence, 90 min; AID 652048; in the data active = max activation above about 30%; also: 0% is about no effect
Target sequence (P35462 whole entry, looked up): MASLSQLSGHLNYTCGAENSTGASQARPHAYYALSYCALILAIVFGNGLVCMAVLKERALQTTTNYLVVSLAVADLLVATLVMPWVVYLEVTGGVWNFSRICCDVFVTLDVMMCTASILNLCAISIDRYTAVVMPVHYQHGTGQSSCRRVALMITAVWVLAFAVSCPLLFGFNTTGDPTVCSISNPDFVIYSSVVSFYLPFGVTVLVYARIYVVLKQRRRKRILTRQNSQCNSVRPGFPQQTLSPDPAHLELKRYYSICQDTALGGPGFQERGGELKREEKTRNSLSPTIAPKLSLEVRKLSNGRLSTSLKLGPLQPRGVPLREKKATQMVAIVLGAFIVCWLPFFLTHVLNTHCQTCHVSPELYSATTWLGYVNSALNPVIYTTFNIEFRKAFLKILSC
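Cells at 1500/well, incubated overnight, then treated with pinned compounds (dopamine as control) for 90 min at 37 degrees C. DiscoveRx reagent added for 30 - 60 minutes at room temperature; luminescence read.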
KB-3-1 cytotox = KB-3-1 parental cell cytotoxicity; KB-3-1 viability, CellTiter-Glo ATP luminescence, 72 h; Potency, µM (series often up to 46.1 µM), hits mostly cytotoxic; 1.4% of 400,000 active; also: potency is read from the fitted curve at half-maximal effect; % is scaled to controls: 0 for no effect and ±100 for the full control effect; nearly all actives have a fitted effect of over 60% in size
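72 h, 37 °C compound treatment of KB-3-1 parental cells; CellTiter-Glo added, 10 min, luminescence read. Data corrected against DMSO-only plates and normalized before curve fitting.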
DRD3 antagonist = blocks the human D3 dopamine receptor; D3R cells, DiscoveRx beta-arrestin luminescence, antagonist mode; stronger effect = lower value; max response, negative = inhibition, %; 2.5% of 360,000 active; AID 652054; in the data active = max response below about -50%; inconclusive = no clear call, values can overlap the other calls; also: % is scaled to controls: 0 for no effect and ±100 for the full control effect
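Cells plated overnight at 1500 cells/well, then exposed to library compounds with dopamine controls for 90 minutes at 37 degrees C. DiscoveRx reagent added for 30–60 minutes at room temperature; luminescence read, quantitative HTS format.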
KB-V1 MDR tox = KB-V1 MDR subline cytotoxicity. 3.4% of 400,000 active. Potency, µM (doses to about 46.1 µM), hits mostly cytotoxic. KB-V1 MDR cells viability, CellTiter-Glo, 72 h; also: potency is read from the fitted curve at half-maximal effect; % is scaled to controls: 0 for no effect and ±100 for the full control effect; nearly all actives have a fitted effect of over 60% in size
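Luminescent ATP read-out (CellTiter-Glo, 10 min) measures survival of drug-selected KB-V1 MDR cells after 72 h, 37 degrees C compound exposure. Medium: phenol-red-free DMEM, 10% FBS. Values from fitted concentration-response curves.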
SW480 rerep = induces DNA re-replication in SW480 colon adenocarcinoma cells; SW480 DNA re-replication, Hoechst DNA content imaging, 48 h; Potency, µM (doses to about 46.1 µM), inactives show at the top dose re-replication activation, most hits filed as activators; 1.8% of 340,000 active; also: potency is read from the fitted curve at half-maximal effect; % of control where 0% means no effect; nearly all actives have a fitted effect of over 55% in size
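Cells (250 per well) received 23 nL compound or DMSO by pin tool and were kept 48 hr at 37 C, 5% CO2. Nuclei were then stained with Hoechst for 40 min and scanned for DNA content.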
The depositor's hits bear a star; i = inactive; ? = inconclusive; nt = not tested or not shown; ! = not active in a repeat; [ ] = another dose, or the depositor's remark. The list is not random: actives were taken first. Their share in the collection is about 8.9%. Unless noted, calls follow the shape of the dose curve; as a rule, active = well fitted curve in the direction sought with a large enough effect; inconclusive = small, poorly fitted or top-dose-only effect, or another doubt; inactive = no such curve, though single readings can be large; an effect the other way counts as inactive or inconclusive.

SMILES	MCF10A rereplic	DRD3 agonist	KB-3-1 cytotox	DRD3 antagonist	KB-V1 MDR tox	SW480 rerep
CC(=O)Nc1ccc(NS(=O)(=O)c2c(C(=O)N3CCC(C)CC3)c(C)n(C)c2C)cc1	nt	2	nt	nt	nt	nt
C=CCn1c(SCc2ccc(Cl)cc2)nc2c1c(=O)[nH]c(=O)n2C	6%	1	i	41	16µM*	-2%
CCCNC(=O)c1ccccc1NC(=O)c1ccccc1N(C)S(=O)(=O)c1ccc(C)cc1	?	0	18µM*	-5	?	?
[O-][n+]1ccccc1/C=C/c1ccccc1	3%	-2	i	-11	i	-8%
O=c1oc2c(F)cc(F)cc2cc1S(=O)(=O)c1ccc(F)cc1	nt	-3	nt	nt	nt	nt
COc1ccc(NC(=O)CSCC(=O)N(C)Cc2ccc3c(c2)OCCO3)cc1	3%	1	i	0	15µM*	1%
COc1ccc(NC(=O)C2COc3ccccc3C2)cc1Cl (centres undefined)	nt	5	i	nt	i	nt
CCCC(=O)Nc1nnc(SCc2cc(=O)n3ccccc3n2)s1	nt	-27	nt	nt	nt	nt
Cc1cc(C)c(C(=O)c2ccc(C(=O)N(C(C)C)C(C)C)cc2)c(C)c1	1%	-23	?	?	16µM*	6%
CC(=O)c1ccc(NC(=O)CSc2nc(-c3ccccc3C)nc3c2c(=O)n(C)c(=O)n3C)cc1	nt	6	i	nt	i	nt
C=C1C=C(C(F)(F)F)n2ncc(C(=O)NCc3ccc(F)cc3)c2N1	nt	nt	i	nt	i	nt
COc1ccc(C(=O)NC(=S)Nc2ccccc2F)cc1	2%	-8	i	0	i	-5%
O=c1[nH]c(-c2ccccc2)nc2sc(-c3ccccc3)cc12	10µM*	4	?	12	?	2.9µM*
COc1ccccc1-c1cc(NC=O)c2ncc(-c3cccc(C(C)=O)c3)n2c1	nt	-17	?	2	?	nt
Cc1cc(NC(=O)c2c(Cl)cccc2Cl)no1	-1%	5	i	-17	i	-23%
O=C(OC(c1ccc(NS(=O)(=O)c2ccccc2)cc1)(C(F)(F)F)C(F)(F)F)c1ccccc1	18µM*	-11	?	?	i	?
CCC(Cn1nnc2ccccc2c1=O)NC(=O)Nc1cccc(C)c1C (centres undefined)	nt	26	nt	nt	nt	nt
CCC(C)NC(=O)CSc1nc2cc3c(cc2c(=O)n1CCCCCC(=O)NCc1ccc(OC)cc1)OCO3 (centres undefined)	nt	4	nt	nt	nt	nt
CCOc1ccc(-c2cccc(NS(=O)(=O)c3ccccc3C(F)(F)F)c2)nn1	nt	0	i	nt	i	nt
CCOc1ccc(C(=O)Nc2cccc(C(=O)OCc3cc(=O)n4cc(C)sc4n3)c2)cc1	nt	3	nt	nt	nt	nt
CSc1ncccc1C(=O)Nc1cc(Cl)ccc1N1CCOCC1	13%	-7	?	54	21µM*	5%
CCOC(=O)Nc1ccc2c(CN3CCC(C(=O)OC)CC3)cc(=O)oc2c1	-13%	14	i	-3	i	-2%
COc1cccc(NC(CNS(=O)(=O)c2ccc(Cl)cc2)c2ccccc2)c1 (centres undefined)	nt	-1	18µM*	nt	i	nt
CC1CCN(S(=O)(=O)c2ccc3c(c2)C(=NO)c2cc(S(=O)(=O)N4CCC(C)CC4)ccc2-3)CC1	0.52µM*	55*	?	8	i	?
Cc1cc2n(n1)CCCN2C(=O)Nc1ccc(C)c(Cl)c1	nt	5	nt	nt	nt	nt
SMILES	MCF10A rereplic	DRD3 agonist	KB-3-1 cytotox	DRD3 antagonist	KB-V1 MDR tox	SW480 rerep
CSc1nc2nccc(-c3ccc(Cl)cc3)n2n1	2%	-16	i	7	i	-4%
COCCNC(=O)Cc1c(C)c2c(cc(C)c3c(C(C)(C)C)coc32)oc1=O	5.8µM*	6	?	4	?	16µM*
Cc1ccc(Cc2c(-c3ccc(C#N)cc3)nc3ccc(Br)cn23)cc1	nt	0	?	8	i	nt
Cc1ccc(N=C2NC(=O)CS2)cc1C	20%	-14	?	-10	9.2µM*	-8%
CS(=O)(=O)c1ccc(C(=O)OCc2nnc(-c3ccc(Cl)cc3)o2)cc1[N+](=O)[O-]	3.7µM*	-12	i	-55*	i	?
COc1ccc(CNS(=O)(=O)c2cc3c(cc2Cl)N(C(C)=O)CCO3)cc1	nt	2	nt	nt	nt	nt
COc1ccc(CCNC(=O)C2CC(c3cc(C(F)(F)F)cc(C(F)(F)F)c3)=NO2)cc1 (centres undefined)	-2%	33*	?	5	?	15%
O=C(Nc1ccc(-c2nc3ccccc3[nH]2)cc1)c1ccc(Oc2ccccc2)cc1	nt	nt	i	nt	i	nt
CCc1nc(N2CCN(C(=O)CCl)CC2)c2c3c(sc2n1)CC(C)CC3 (centres undefined)	?	-2	?	-17	?	?
COc1ccc(C(CCNCc2ccc(OC)c(OC)c2)c2ccc(F)cc2)cc1 (centres undefined)	5%	4	i	8	i	?
Brc1ccc(Cn2c(-c3cncs3)nc3ccccc32)cc1	4%	1	i	16	16µM*	1%
Cc1cc(=O)oc2cc(OCC(=O)NC(Cc3c[nH]c4ccc(O)cc34)C(=O)O)c(Cl)cc12 (centres undefined)	-3%	31*	i	12	i	9%
C=C1C2=C(C(=O)N1OC)[C@@H](O)[C@@](C)(O)[C@@H](CCCCC)O2	nt	2	18µM*	-10	i	nt
O=C1C(Cc2ccccc2)Nc2ncnc(N3CCN(c4ccccc4)CC3)c2N1Cc1ccc(Cl)cc1 (centres undefined)	-14%	-45	i	-128*	i	11%
Clc1ccc(OCCOCCOc2cccc3cccnc23)c(Br)c1	?	7	i	-8	i	-31%
COc1cc(-c2noc(C)c2C#Cc2ccc(N)cc2)cc(OC)c1OC	?	7	0.82µM*!	2	1.3µM*!	1.2µM*
CC(C)[C@H](NC(=O)c1ccccc1)C(=O)OCC(=O)N1CCc2ccccc2C1	3%	-2	i	6	9.2µM*	-11%
O=C(Cc1ccc(Cl)cc1)NC1CCCCCC1	-1%	0	i	21	i	2%
O=C1c2ccccc2-c2c1c1ccccc1c(=O)n2CCO	?	5	i	1	18µM*	24%
CN(C)S(=O)(=O)Oc1cccc(C(=O)Nc2ccc(Cl)cc2)c1	?	2	9.2µM*	-15	i	-5%
